Measured values published in the supplement of paper PMC6411743.
± gives the standard deviation of the averaged measurements. Targets with the largest changes are over-represented here; the source holds about 5,400 in all.

Compound: Nc1nc2c(ncn2[C@@H]2O[C@H](COP(=O)(O)OP(=O)(O)OP(=O)(O)O)[C@@H](O)[C@H]2O)c(=O)[nH]1 [guanosine triphosphate]
Assay: NP40-soluble protein abundance relative to vehicle (solubility fold change) (ratio); higher = more soluble protein in presence of GTP
Description: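 Solubility proteome profiling in Jurkat crude lysate. Lysate was treated with Mg-GTP (0.1-10 mM) for 10 min at room temperature and 3 min at 37 °C, then solubilised with 0.8% NP40 and benzonase, followed by ultracentrifugation. Proteins were quantified by TMT10 LC-MS/MS; the value is the NP40-soluble abundance relative to the NP40-processed vehicle, from 3 independent experiments.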

UniProt O76003, sequence (O76003 whole entry): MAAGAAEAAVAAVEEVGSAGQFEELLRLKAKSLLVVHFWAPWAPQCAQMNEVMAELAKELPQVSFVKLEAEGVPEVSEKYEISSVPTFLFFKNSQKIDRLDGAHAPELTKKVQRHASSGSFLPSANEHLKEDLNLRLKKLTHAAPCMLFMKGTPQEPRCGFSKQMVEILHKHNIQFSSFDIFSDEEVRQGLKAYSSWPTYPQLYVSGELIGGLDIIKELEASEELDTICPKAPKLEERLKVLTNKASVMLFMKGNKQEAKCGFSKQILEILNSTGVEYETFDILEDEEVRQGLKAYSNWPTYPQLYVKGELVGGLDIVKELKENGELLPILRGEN
UniProt P42696, sequence (P42696 whole entry): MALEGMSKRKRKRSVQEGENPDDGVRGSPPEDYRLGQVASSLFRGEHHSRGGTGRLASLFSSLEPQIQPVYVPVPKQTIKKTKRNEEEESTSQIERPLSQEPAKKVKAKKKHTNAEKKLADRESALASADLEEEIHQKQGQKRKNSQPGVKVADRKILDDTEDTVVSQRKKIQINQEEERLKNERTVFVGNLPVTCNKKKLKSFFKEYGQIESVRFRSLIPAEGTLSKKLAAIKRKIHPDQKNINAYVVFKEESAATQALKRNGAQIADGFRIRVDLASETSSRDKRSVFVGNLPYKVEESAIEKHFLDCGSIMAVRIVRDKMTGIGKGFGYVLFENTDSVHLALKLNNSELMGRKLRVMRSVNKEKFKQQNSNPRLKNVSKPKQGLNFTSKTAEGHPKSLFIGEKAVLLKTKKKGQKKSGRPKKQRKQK
UniProt O15260, sequence (O15260 whole entry, one chain of several): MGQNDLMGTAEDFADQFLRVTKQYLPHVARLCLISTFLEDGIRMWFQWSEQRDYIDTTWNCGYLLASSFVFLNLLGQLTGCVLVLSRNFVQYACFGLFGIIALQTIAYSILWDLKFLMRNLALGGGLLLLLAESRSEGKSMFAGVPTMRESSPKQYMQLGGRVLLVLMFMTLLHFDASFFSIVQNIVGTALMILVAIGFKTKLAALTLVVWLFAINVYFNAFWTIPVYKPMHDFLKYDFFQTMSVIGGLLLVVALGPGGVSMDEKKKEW
UniProt P49840, sequence (P49840 whole entry, looked up): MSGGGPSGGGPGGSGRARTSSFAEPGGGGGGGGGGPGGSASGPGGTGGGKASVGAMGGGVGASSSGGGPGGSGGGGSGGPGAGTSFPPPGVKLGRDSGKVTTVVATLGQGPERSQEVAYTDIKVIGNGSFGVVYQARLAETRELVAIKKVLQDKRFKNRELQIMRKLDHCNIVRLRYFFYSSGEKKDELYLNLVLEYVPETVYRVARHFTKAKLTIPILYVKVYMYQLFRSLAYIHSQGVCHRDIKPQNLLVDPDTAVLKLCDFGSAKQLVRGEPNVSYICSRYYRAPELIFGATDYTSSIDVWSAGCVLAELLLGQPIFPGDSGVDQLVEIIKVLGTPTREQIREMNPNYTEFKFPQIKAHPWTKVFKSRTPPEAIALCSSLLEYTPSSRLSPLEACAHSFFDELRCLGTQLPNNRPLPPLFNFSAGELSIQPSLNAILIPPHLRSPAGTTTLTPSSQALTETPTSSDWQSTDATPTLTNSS

Target	NP40-soluble protein abundance (concentration: 0.1mM)	NP40-soluble protein abundance (concentration: 0.5mM)	NP40-soluble protein abundance (concentration: 1mM)	NP40-soluble protein abundance (concentration: 2mM)	NP40-soluble protein abundance (concentration: 4mM)	NP40-soluble protein abundance (concentration: 6mM)	NP40-soluble protein abundance (concentration: 8mM)	NP40-soluble protein abundance (concentration: 10mM)
RBM34 (UniProt P42696)	1.08 ± 0.0039	1.05 ± 0.034	1.14 ± 0.028	1.23 ± 0.065	1.41 ± 0.066	1.57 ± 0.12	1.68 ± 0.12	1.83 ± 0.066
ARPC1B (UniProt O15143)	1 ± 0.045	1.04 ± 0.056	0.933 ± 0.034	0.942 ± 0.062	0.928 ± 0.056	0.948 ± 0.04	0.923 ± 0.017	0.887 ± 0.012
UniProt P49840	0.981 ± 0.028	1.03 ± 0.029	0.913 ± 0.022	0.939 ± 0.02	0.921 ± 0.044	0.925 ± 0.021	0.875 ± 0.051	0.888 ± 0.051
GLRX3 (UniProt O76003)	0.92 ± 0.052	0.946 ± 0.058	0.934 ± 0.068	0.882 ± 0.088	0.864 ± 0.075	0.885 ± 0.085	0.885 ± 0.035	0.871 ± 0.081
UniProt O15260|O15260-2|Q5T8U5	1.13 ± 0.021	1.03 ± 0.05	1.05 ± 0.022	1.01 ± 0.07	1.04 ± 0.074	0.956 ± 0.055	1.03 ± 0.044	0.953 ± 0.03
